Source: PubChem BioAssay (Tox21)
Records with an inconclusive call do not appear. Activity calls are given as the source filed them. Unless noted, the call rests on the fitted dose curve; in most records, active means well fitted curve in the direction sought with a large enough effect in the repeat runs; inconclusive means weak or mixed curves; inactive means no such curve, though single readings can be large; an effect the other way counts as inactive or inconclusive.

Tests used:
[1] = qHTS assay to identify small molecule agonists of the peroxisome proliferator-activated receptor delta (PPARd) signaling pathway - cell viability counter screen (AID 743211); further: nearly all actives have a fitted effect of over 55% in size
Procedure, shortened: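 Multiplexed format: after the 2 h room-temperature LiveBLAzer B/G FRET step, CellTiter-Glo was added to the same wells. Luminescence after 30 min gave cell viability; compound exposure was 17 h at 37C.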

[2] = biological target: Peroxisome proliferator-activated receptor delta (Homo sapiens) (UniProt Q03181); test: qHTS assay to identify small molecule agonists of the peroxisome proliferator-activated receptor delta (PPARd) signaling pathway (AID 743212; calls by dose curve;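 further: HEK293H cells with PPARd UAS beta-lactamase reporter GeneBLAzer system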)
Procedure, shortened: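 Beta-lactamase reporter readout: a ratiometric FRET signal from the LiveBLAzer substrate after 2 h at room temperature. Compound exposure at 37 °C in PPARδ-bla HEK293H cells driven by an upstream activator sequence.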

[3] = qHTS assay to identify small molecule antagonists of the peroxisome proliferator-activated receptor delta (PPARd) signaling pathway - cell viability counter screen (AID 743213); further: nearly all actives have a fitted effect of over 50% in size
Procedure, shortened: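 Viability counter-screen, qHTS format: PPARd-bla HEK293H, L165041 300 nM final, 17 h compound exposure at 37 C, CellTiter-Glo luminescence after 30 min RT.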

[4] = biological target: Bile acid receptor (Homo sapiens) (UniProt Q96RI1); test: qHTS assay to identify small molecule antagonists of the farnesoid-X-receptor (FXR) signaling pathway (AID 743217; active means well fitted inhibition curve with a large enough effect in the signal ratio in the repeat runs, not every such curve was filed as active; the % refers to the signal ratio)
Procedure, shortened: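 Quantitative HTS, beta-lactamase reporter format: FXR-UAS-bla HEK 293T cells co-treated 16 h at 37 °C with compounds and 50 uM final chenodeoxycholic acid, then read by B/G FRET fluorescence.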

[5] = qHTS assay to identify small molecule agonists of the farnesoid-X-receptor (FXR) signaling pathway - cell viability counter screen (AID 743218); further: nearly all actives have a fitted effect of over 45% in size
Procedure, shortened: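 Same-well cytotoxicity check on FXR-UAS-bla HEK 293T cells: 5 h attachment, 16 h compound at 37 C, CellTiter-Glo luminescence read at room temperature after 30 min.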

[6] = biological target: Bile acid receptor (Homo sapiens) (UniProt Q96RI1); test: qHTS assay to identify small molecule agonists of the farnesoid-X-receptor (FXR) signaling pathway (AID 743220; active means well fitted activation curve with a large enough effect in the signal ratio in the repeat runs, not every such curve was filed as active; the % refers to the signal ratio)
Procedure, shortened: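 FXR-UAS-bla HEK 293T cells carrying a UAS-driven beta-lactamase reporter were plated for 5 h at 37C/5% CO2, then exposed to DMSO-dissolved Tox21 10K compounds for 16 h at 37C. A LiveBLAzer B/G FRET substrate was loaded for 2 h at room temperature before fluorescence reading.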

[7] = biological target: Vitamin D3 receptor (Homo sapiens) (UniProt P11473); test: qHTS assay to identify small molecule agonists of the vitamin D receptor (VDR) signaling pathway (AID 743222; calls by dose curve)
Procedure, shortened: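 Using LiveBLAzer B/G FRET detection, agonism was scored in VDR-bla cells exposed overnight (16 h, 37C) to DMSO-dissolved compounds; substrate incubation was 2 h at room temperature.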

[8] = biological target: Vitamin D3 receptor (Homo sapiens) (UniProt P11473); test: qHTS assay to identify small molecule antagonists of the vitamin D receptor (VDR) signaling pathway (AID 743223; active means well fitted inhibition curve with a large enough effect in the signal ratio in the repeat runs, not every such curve was filed as active; the % refers to the signal ratio)
Procedure, shortened: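 After VDR-bla cells are plated and left 4 h at 37C, DMSO-dissolved compounds and 3 nM (final) calcitriol agonist are added. Incubation continues 16 h at 37C; FRET beta-lactamase substrate then develops 2 h at room temperature.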

[9] = qHTS assay to identify small molecule agonists of the vitamin D receptor (VDR) signaling pathway - cell viability counter screen (AID 743224); further: series mostly up to about 63 µM; nearly all actives have a fitted effect of over 50% in size
Procedure, shortened: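 Counter screen for cytotoxicity: VDR-bla cells at 2,000 cells/well, 16 h compound exposure, then CellTiter-Glo luminescence after the beta-lactamase measurement.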

[10] = qHTS assay to identify small molecule antagonists of the vitamin D receptor (VDR) signaling pathway - cell viability counter screen (AID 743225); further: nearly all actives have a fitted effect of over 50% in size
Procedure, shortened: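 Cytotoxicity toward the VDR-bla HEK 293T line was scored by ATP-based CellTiter-Glo luminescence, read in the wells already used for the beta-lactamase readout after 16 h compound treatment under 3 nM 1-alpha,25-dihydroxyvitamin D3 stimulation.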

[11] = qHTS assay to identify small molecule agonists of the NFkB signaling pathway (AID 1159509; active means well fitted curve in the direction sought with a large enough effect in the signal ratio in the repeat runs, not every such curve was filed as active; the % refers to the signal ratio; further: series mostly up to about 61 µM)
Procedure, shortened: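 Pathway activation was measured in ME-180 cells stably expressing beta-lactamase under NF-kB response element control. Substrate cleavage was read as the 460/530 nm emission shift after 5 hr compound incubation.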

[12] = qHTS assay to identify small molecule agonists of the NFkB signaling pathway - cell viability counter screen (AID 1159515; calls by dose curve; further: series mostly up to about 61 µM; nearly all actives have a fitted effect of over 55% in size)
Procedure, shortened: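 Counter screen run alongside the NFkB-bla agonist assay: ME-180 reporter cells exposed to compounds for 5 hr, then lysed with CellTiter-Glo in the same wells. Luminescence, read after 30 min, reflects viable cells.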

[13] = qHTS assay to identify small molecule agonists of the endoplasmic reticulum stress response signaling pathway (AID 1159516; active means well fitted activation curve with a large enough effect in the signal ratio in the repeat runs, not every such curve was filed as active; the % refers to the signal ratio)
Procedure, shortened: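 For this screen, HeLa cells stably carrying beta-lactamase under the ER stress response element received test compounds, positive controls or DMSO for 5 hr at 37 C; B/G FRET substrate was then added and dual-wavelength emission recorded.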

[14] = qHTS assay to identify small molecule antagonists of the retinoid-related orphan receptor gamma (ROR-gamma) signaling pathway - cell viability counter screen (AID 1159520); further: nearly all actives have a fitted effect of over 50% in size
Procedure, shortened: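 Cytotoxicity was read from cellular ATP (CellTiter-Glo luminescence) after 16 hr at 37 C with 1 uM doxycycline induction. The inducer was added 2 hr after compound transfer to Tet-on ROR gamma CHO cells.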

[15] = biological target: Nuclear receptor ROR-gamma (Homo sapiens) (UniProt P51449); test: qHTS assay to identify small molecule antagonists of the retinoid-related orphan receptor gamma (ROR-gamma) signaling pathway (AID 1159521)
Procedure, shortened: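 Readout: ONE-Glo luciferase luminescence, 30 min at room temperature. System: Tet-on RORγ CHO, RORE-LUC. Sequence: compound 2 h, doxycycline 1 uM final, 16 h at 37 C.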

[16] = qHTS assay to identify small molecule agonists of the AP-1 signaling pathway (AID 1159526; calls by dose curve)
[17] = biological target: Peroxisome proliferator-activated receptor delta (Homo sapiens) (UniProt Q03181); test: qHTS assay to identify small molecule antagonists of the peroxisome proliferator-activated receptor delta (PPARd) signaling pathway (AID 743215; active means well fitted inhibition curve with a large enough effect in the signal ratio in the repeat runs, not every such curve was filed as active; the % refers to the signal ratio;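 further: cells stimulated with agonist L165041 at 300 nM final during compound exposure; series mostly up to about 62 µM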)
Procedure, shortened: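 Screen format: qHTS, antagonist mode. HEK293H PPARd-bla cells received compound and 300 nM L165041 (final), 17 h, 37 C. Beta-lactamase detected via FRET substrate fluorescence, 2 h, room temperature.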

[18] = qHTS assay to identify small molecule antagonists of the farnesoid-X-receptor (FXR) signaling pathway - cell viability counter screen (AID 743221; active means well fitted cell-killing curve with a large enough effect in the repeat runs, not every such curve was filed as active; further: nearly all actives have a fitted effect of over 50% in size)
Procedure, shortened: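 CellTiter-Glo, 30 min RT, luminescence; same wells as the LiveBLAzer FRET read. Cells: FXR-UAS-bla HEK 293T. Treatment: compound with chenodeoxycholic acid 50 uM final, 16 h at 37 C.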

[19] = qHTS assay to identify small molecule agonists of the AP-1 signaling pathway - cell viability counter screen (AID 1159525; calls by dose curve; further: nearly all actives have a fitted effect of over 55% in size)
Procedure, shortened: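 Intracellular ATP by Cell Titer Glo luminescence (30 min, RT) in the same ME-180 AP-1-bla wells after the 5 h compound exposure at 37 °C. Normalised to tetra n-octyl ammonium bromide and DMSO controls.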

Measured: Potency

Chain of Vitamin D3 receptor (Homo sapiens) (P11473 whole entry, looked up): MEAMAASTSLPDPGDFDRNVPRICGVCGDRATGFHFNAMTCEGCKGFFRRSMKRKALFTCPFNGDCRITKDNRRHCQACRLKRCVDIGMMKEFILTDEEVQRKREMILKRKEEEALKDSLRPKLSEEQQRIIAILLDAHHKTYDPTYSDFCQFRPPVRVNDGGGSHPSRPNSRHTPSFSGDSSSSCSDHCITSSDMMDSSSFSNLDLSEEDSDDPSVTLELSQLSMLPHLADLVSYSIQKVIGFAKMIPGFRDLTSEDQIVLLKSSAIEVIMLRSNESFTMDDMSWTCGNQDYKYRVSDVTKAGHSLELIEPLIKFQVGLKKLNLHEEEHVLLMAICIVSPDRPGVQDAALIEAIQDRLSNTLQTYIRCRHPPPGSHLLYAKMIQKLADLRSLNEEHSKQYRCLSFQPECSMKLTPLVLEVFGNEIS
Chain of Bile acid receptor (Homo sapiens) (Q96RI1 whole entry, looked up): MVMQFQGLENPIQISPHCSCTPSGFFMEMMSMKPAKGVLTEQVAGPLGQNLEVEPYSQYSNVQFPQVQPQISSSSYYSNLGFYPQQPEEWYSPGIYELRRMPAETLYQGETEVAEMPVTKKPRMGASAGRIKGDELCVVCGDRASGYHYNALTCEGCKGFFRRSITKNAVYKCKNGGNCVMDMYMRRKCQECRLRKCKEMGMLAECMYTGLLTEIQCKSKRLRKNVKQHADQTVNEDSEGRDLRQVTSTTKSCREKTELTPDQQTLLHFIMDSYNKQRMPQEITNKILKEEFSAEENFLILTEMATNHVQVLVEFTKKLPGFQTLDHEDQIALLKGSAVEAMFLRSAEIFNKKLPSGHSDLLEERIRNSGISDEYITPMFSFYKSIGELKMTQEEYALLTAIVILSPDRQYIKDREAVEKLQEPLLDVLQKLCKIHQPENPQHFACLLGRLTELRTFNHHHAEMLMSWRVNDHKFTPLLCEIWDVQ
Chain of Peroxisome proliferator-activated receptor delta (Homo sapiens) (Q03181 whole entry, looked up): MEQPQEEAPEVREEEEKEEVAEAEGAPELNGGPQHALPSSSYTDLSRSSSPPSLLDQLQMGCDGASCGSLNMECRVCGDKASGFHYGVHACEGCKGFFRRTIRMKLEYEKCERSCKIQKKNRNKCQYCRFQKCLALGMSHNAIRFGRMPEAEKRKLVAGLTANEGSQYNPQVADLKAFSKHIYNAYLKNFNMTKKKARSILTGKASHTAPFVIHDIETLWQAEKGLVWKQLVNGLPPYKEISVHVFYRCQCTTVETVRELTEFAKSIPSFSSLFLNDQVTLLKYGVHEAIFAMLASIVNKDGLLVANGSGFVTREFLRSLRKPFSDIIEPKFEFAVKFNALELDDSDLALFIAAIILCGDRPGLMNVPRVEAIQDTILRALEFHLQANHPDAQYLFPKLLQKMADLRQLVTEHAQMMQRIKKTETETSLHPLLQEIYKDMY

CC(C)C(=O)OCC(C)(C)C(O)C(C)C (configuration not stated)
inactive: [1] | [2] | [3] | [4] | [5] | [6] | [7] | [8] | [9] | [10] | [11] | [12] | [13] | [14] | [15] | [16]

CCN[C@H]1CN(CCCOC)S(=O)(=O)c2sc(S(N)(=O)=O)cc21
inactive: [1] | [2] | [3] | [17] | [5] | [18] | [7] | [8] | [9] | [10] | [11] | [12] | [13] | [19] | [16]

CCC(=O)Nc1ccc(O)cc1
inactive: [1] | [2] | [3] | [17] | [5] | [6] | [18] | [7] | [8] | [9] | [11] | [12] | [13] | [19] | [16]

Cc1ccccc1C(=O)Nc1ccc(C(=O)N2CCCC(O)c3cc(Cl)ccc32)c(C)c1 (configuration not stated)
inactive: [3] | [5] | [6] | [7] | [10] | [11] | [12] | [13] | [14] | [15] | [19]

CC(C)NC[C@@H](O)COc1cccc2ccccc12
inactive: [4] | [5] | [6] | [18] | [7] | [8] | [9] | [10] | [11] | [12] | [13] | [14] | [15] | [19]

COc1cc2c(cc1N)oc1ccccc12
inactive: [17] | [4] | [6] | [18] | [8] | [10] | [11] | [12] | [13] | [14] | [15] | [16]

O=C1Nc2ccc([N+](=O)[O-])cc2C1=O
inactive: [1] | [2] | [3] | [17] | [5] | [18] | [9] | [11] | [12] | [13] | [14] | [15] | [19]

Cc1ccc(C)c(N)c1
inactive: [1] | [2] | [3] | [4] | [5] | [6] | [7] | [9] | [10] | [11] | [12] | [13] | [19] | [16]

O=[N+]([O-])c1nccn1CO[C@@H](CO)[C@H](O)CO
inactive: [1] | [2] | [3] | [17] | [4] | [5] | [6] | [18] | [9] | [10] | [11] | [12] | [13] | [14] | [15] | [16]

CCOc1ccc2nc(N)sc2c1
inactive: [1] | [3] | [5] | [18] | [9] | [10] | [11] | [12] | [13] | [14] | [16]
